# From PubChem
# RAD54 branch = inhibitors of human RAD54 branch migration, primary screen, biochemical, fluorescence, single point; RAD54 Holliday junction branch migration, FAM/BHQ fluorescence; inhibition, % at 10.4 µM; 360,000 compounds, 0.14% hits; AID 602329, 2012;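 active = mean normalized replicate activity at least 40 and at least half of replicates scoring 40 or more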;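 note: 0% = median of neutral control wells and 100% = median of positive control wells; inhibitors cause a drop in the FAM fluorescence signal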
# LGR2 antag = inhibitors of bursicon-induced LGR2 CRE-luciferase signal, primary screen, cell-based, HEK293, CRE-luciferase reporter, bursicon stimulation; Drosophila bursicon receptor LGR2 (rickets); bursicon-stimulated, 4 h; inhibition, % at 9.99 µM; 380,000 compounds, 0.35% hits; AID 720647, 2013;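 active = drop in luminescence signal, shown as inhibition above about 50% in the replicate tests, limit read from the data, passing the limit was not always enough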;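 note: agonist challenge used bursicon conditioned medium at about half maximal strength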
# RAD52 anneal inh = RAD52 DNA annealing inhibitors, primary screen, biochemical, FRET, single point, set 2 | recombinant RAD52 DNA annealing, FRET fluorescence | inhibition, % at 18.7 µM | 360,000 compounds, 0.46% hits | AID 651710, 2012;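 active = every replicate showing at least 50% inhibition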
# Target sequence (P43351 whole entry, looked up): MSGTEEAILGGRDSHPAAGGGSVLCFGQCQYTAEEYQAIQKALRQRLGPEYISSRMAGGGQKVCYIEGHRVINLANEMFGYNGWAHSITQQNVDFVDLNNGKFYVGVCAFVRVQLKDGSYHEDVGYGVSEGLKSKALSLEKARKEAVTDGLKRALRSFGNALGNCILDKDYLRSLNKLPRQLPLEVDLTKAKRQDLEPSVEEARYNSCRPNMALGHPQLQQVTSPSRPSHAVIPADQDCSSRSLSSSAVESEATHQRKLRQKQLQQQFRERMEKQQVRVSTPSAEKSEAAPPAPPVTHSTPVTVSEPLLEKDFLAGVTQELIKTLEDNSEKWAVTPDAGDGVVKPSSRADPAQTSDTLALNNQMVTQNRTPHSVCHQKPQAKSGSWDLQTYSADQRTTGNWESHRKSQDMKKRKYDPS
# GSIS activator = GLuc luminescence reporter in INS-1E cells, primary screen for activators of glucose-dependent secretion of insulin; INS-1E GLuc reporter insulin secretion, 2-3 h; activation, % at 16.6 µM; 370,000 compounds, 0.61% hits; AID 743287, 2014;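 active = lowest replicate activation of at least 40%, so every replicate reaches that level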;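 note: 0% = median of neutral control wells and 100% = median of IBMX positive control wells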
# EWS-Fli block = EWS/Fli-driven NR0B1 reporter inhibitors, primary screen, A673 cells, NR0B1 luciferase, luminescence, MLPCN library; viability-normalised; inhibition, % at 12.6 µM; AID 651661, 2012; 350,000 compounds, 0.67% hits;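 active = mean inhibition of at least 50% after viability correction, with every replicate also passing that limit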;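 note: firefly luciferase signal divided by Alamar Blue viability fluorescence both relative to DMSO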
# CFTR F508del cor = F508del CFTR correction, initial screen, CFBE line, single point; AID 720511, 2013; CFBE cells, YFP halide quenching; stimulated with forskolin plus potentiator P3; % fluorescence drop versus neutral controls; activity (quench increase), % at 7.58 µM; 350,000 compounds, 0.36% hits;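 active = mean added fluorescence quench of at least 8% versus neutral control, with both replicates also reaching 8%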;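 note: cells transiently co-express mutant CFTR-F508del with the halide-sensitive YFP; corrector assay measuring rescue of mutant channel to the surface after 24 h compound exposure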
# DNA binding = DNA binders by acridine orange displacement, dose response, counter-screen for EWS/Fli inhibitor project, biochemical, fluorescence polarization, cherry-pick; shares compounds with EWS-Fli block; salmon sperm DNA acridine orange fluorescence polarization; AC35, µM (highest dose often 68 µM), without a hit: at the highest dose activity change, negative = DNA binding; 640 compounds, 2% hits; AID 720586, 2013;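 active = fitted curve reaches a 35% signal fall AC35 below twice the sample's top valid tested dose, actives reach about 48 µM in these data; inactive = the rest, including activity in the rising direction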;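 note: lower polarization ratio signals compound binding to DNA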
# The depositor's hits bear a star; . = no result shown; ! = not confirmed by another sample; [ ] = dose if it differs, or a comment. Sampled rows, rich in hits. Any-hit rate of the full collection: about 1.8%.
SMILES,RAD54 branch,LGR2 antag,RAD52 anneal inh,GSIS activator,EWS-Fli block,CFTR F508del cor,DNA binding
O=C(O)c1ccc(N/N=C/c2ccc(OC(=O)c3cccc(Cl)c3)cc2)cc1,-2,80*,-11,-9,64*,-3,4%
CCCCN1C(Nc2ccccc2)=NC[C@@H]1Cc1ccccc1,-9,-2,-3,-2,9,2,.
COC(=O)C[C@@H]1CC[C@@H]2[C@@H](COc3ccc(NC(=O)Nc4cccc(Cl)c4)cc3C(=O)N2C)O1,-2,11,-50,-9,77*,-2,14%
CCCCCCCC[n+]1cccc(C(=O)N(CC)CC)c1,.,.,3,17,9,2,.
CCc1ccc(/C=C2\SC(=S)N(CCCC(=O)N3CCN(C)CC3)C2=O)cc1,5,-17,-57,-15,69*,-2,-24%
CCC(=O)N1C[C@H](C)[C@@H](OC)CN(C)C(=O)c2cc(NC(=O)C3CC3)ccc2OC[C@@H]1C,2,-10,2,-4,1,0,.
Cc1nnc2c3ccccc3c(-c3cccc4ccccc34)nn12,-2,0,.,8,.,.,.
CCNC(=O)[C@@H]1[C@@H](CO)[C@@H]2Cn3c(ccc(C4=CCCCC4)c3=O)[C@H]1N2CC,.,2,.,5,.,-1,-15%
CCCC(=O)N1CC2(C1)CN(Cc1cccnc1)[C@H](CO)c1[nH]c3cc(OC)ccc3c12,.,13,-48,-3,1,-2,.
O=C(O)c1cccc(N/N=C/c2ccc(OC(F)(F)F)cc2)c1,0,-9,-4,0,74*,-2,-8%
C[C@H](CO)N1C[C@H](C)[C@H](CN(C)Cc2ccc(C(F)(F)F)cc2)Oc2c(NS(=O)(=O)c3ccc(Cl)cc3)cccc2C1=O,-2,10,-11,-21,60*,1,10%
COC(=O)C[C@H]1CC[C@H]2[C@@H](COc3ccc(NC(=O)Nc4cccc(Cl)c4)cc3C(=O)N2C)O1,6,-6,.,-8,60*,1,5%
O=C(Nc1ccc2c(c1)OCCO2)c1cc(F)c(F)cc1Cl,6,-45,-13,-3,-89,0,.
O=C(COC(=O)c1cc(-c2cccs2)nn1-c1ccccc1)Nc1cccc([N+](=O)[O-])c1,-11,16,-17,-2,2,-3,.
Cc1nc(SCC(=O)NC(=O)NCc2ccco2)nc(C)c1C,.,18,-5,13,-15,2,.
CN1C(=O)c2cc(NC(=O)c3ccc(C(F)(F)F)cc3)ccc2OC[C@@H]2O[C@@H](CC(=O)NC3Cc4ccccc4C3)CC[C@H]21,-2,4,10,-10,54*,2,0%
COC(=O)C(CC#Cc1ccc2c(c1)[C@]1(C(=O)N2)[C@H](c2ccc(OCCO)cc2)N2[C@H](c3ccccc3)[C@H](c3ccccc3)OC(=O)[C@H]2[C@@H]1C(=O)N1CCN(c2ncccn2)CC1)C(=O)OC,-1,.,-24,.,76*,0,3%
COC(=O)C[C@@H]1CC[C@@H]2[C@H](COc3ccc(NC(=O)c4cc(C)on4)cc3C(=O)N2C)O1,6,10,-13,-2,60*,14*,-15%
CC(=NNc1ccc2ccccc2n1)c1ccccc1O,.,95*,-33,3,74*,3,-15%
C[C@]12CCC3C(CC[C@H]4CC(O)CC[C@]34C)C1CC/C2=N/O (stereo partly drawn),-14,11,-13,8,2,-4,.
COc1ccc(S(=O)(=O)Nc2cccc3c2O[C@H](CN(C)Cc2ccc(C(=O)Nc4ccccc4N)cc2)[C@H](C)CN([C@@H](C)CO)C3=O)cc1,9,2,9,-6,57*,3,-10%[56 µM]
Cc1ccccc1C(=O)Nc1ccnn1C1CCN(Cc2c(C)n(C)c3ccccc23)CC1,2,3,5,-15,15,1,.
COc1cc2oc3cc(C#Cc4ccc(N)cc4)ccc3c(=O)c2cc1OC,-5,.,-15,.,55*,3,1%
CCOc1cc(-c2noc(CCC(=O)NCCc3ccccc3)n2)ccc1OC,-1,-5,5,1,14,-2,.
COc1ccc(C2c3cc4c(cc3OC(NNC(N)=O)C2C)OCO4)cc1 (stereo not drawn),.,6,-4,-21,50*,2,-9%
SMILES,RAD54 branch,LGR2 antag,RAD52 anneal inh,GSIS activator,EWS-Fli block,CFTR F508del cor,DNA binding
Fc1ccccc1-c1csc(-c2cccnc2)n1,2,-85,0,9,-78,0,.
COc1cccc(S(=O)(=O)N[C@H]2CC[C@@H](CCn3cc(-c4ccccc4)nn3)O[C@H]2CO)c1,3,-9,-5,4,17,0,.
COc1ccc(NC(=O)c2cc3ccccc3oc2=O)cc1,0,76*,3,-9,76*,-3,-11%
COC(=O)C[C@@H]1CC[C@@H]2[C@@H](COc3ccc(NC(=O)Nc4ccc(C#N)cc4)cc3C(=O)N2C)O1,8,-7,-20,-7,78*,0,12%
C=C1C(=O)C=C[C@]2(C)C[C@@H]3OC(=O)[C@](C)(O)[C@H]3C[C@@H]12,6,35,-13,-14,65*,1,15%
C[N+]1(CC(=O)OCCCC2CCCCC2)CCCC1,.,34,1,25,-2,-4,.
CCn1nc(C(=O)OCC(=O)NC(C)C)c2ccccc2c1=O,.,18,-11,13,8,1,.
COC(=O)C[C@@H]1CC[C@H]2[C@H](COc3ccc(NC(=O)Nc4ccc(C#N)cc4)cc3C(=O)N2C)O1,1,18,-87,-17,87*,3,5%
O=C(Nc1ncccn1)c1cc([N+](=O)[O-])cc([N+](=O)[O-])c1,.,11,.,5,.,.,.
O=C(CCCCl)Nc1nc(-c2ccc3c(c2)OCCO3)cs1,-4,-71,-9,-12,57*,1,-5%
O=C(O)c1ccc(N/N=C/c2c[nH]c3ccccc23)cc1,-5,59*,-57,2,69*,-1,-4%
Brc1ccc(-c2nnc3n2-c2ccccc2CC3)cc1,12,1,-6,12,.,.,.
O=C(N/N=C/c1cnc(N2CCCCC2)s1)c1ccc(C(F)(F)F)cc1,.,19,-5,16,54*,-1,0%
CCc1ccc2oc(C(=O)N3CCN(c4ccccc4OC)CC3)cc(=O)c2c1,2,-4,-2,-6,56*,1,-4%
CC(CN1CCN(Cc2ccccc2)CC1)OC(=O)c1ccco1 (stereo not drawn),.,-1,-19,49,-4,1,.
N#Cc1cccc(-c2ccc(C3[C@@H]4CN(C(=O)Cc5ccncc5)C[C@H]3N4)cc2)c1 (stereo partly drawn),.,5,-19,19,78*!,2,-4%
